Source: PubChem BioAssay AID504336 (NMMLSC, 2011)
Values joined by “and” are separate entries in the source; they are usually repeats but may differ in a detail not shown here. Equal values may be shown once.

Experiment: TOR branch reporter RPL19A-GFP response – cell-based, S. cerevisiae, third cherry pick, flow cytometry, confirmation (AID 504336);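 further: median GFP fluorescence of all gated yeast cells by flow cytometry; ratio of well median fluorescence to plate mean of DMSO wells with DMSO = 100%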
Details: S. cerevisiae RPL19A-GFP strain, 3 h, at 10 µM, stronger effect = lower value;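 active means compounds whose GFP signal falls below 65% of the DMSO control level; inconclusive means fewer than 70 yeast cells counted in the well; inactive means the rest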

GFP response relative to DMSO, inactive:
CCCCC(=O)NCCc1cc2c(OC)ccc(OC)c2[nH]c1=O 97.5%
COc1ccccc1Nc1nc(NCC(C)C)nc(N)c1[N+](=O)[O-] 102%
C=CCNc1nc(N)c([N+](=O)[O-])c(Nc2ccccc2OC)n1 102%
COc1cc(OC)cc(C(=O)Nc2ccc(-c3nc4ccccc4o3)cc2)c1 103%
COc1cccc(N/C(C)=C/C(=O)c2ccc(Br)cc2)c1 101%
Cc1ccc(-c2cc(C(F)F)nc(S(C)(=O)=O)n2)cc1 96.2%
CC(=O)NCCOc1cccc2cccnc12 102%
CS(=O)(=O)Oc1ccc(Br)c2cccnc12 99.3%
CCN(CC)C(=O)Oc1ccnc2cc(Cl)ccc12 103%
CC(=O)NC(C)c1cc(Cl)c2cccnc2c1O (centres undefined) 99.1%
COc1cccc(N/C=C/C(=O)c2ccc(C)cc2)c1 103%
Nc1cc(C(=O)O)c(N)c2c1C(=O)c1ccccc1C2=O 98.5%
O=C(Nc1nc(-c2ccccn2)cs1)c1ccccc1-n1cnnn1 98.8%
Cc1ccc(C)c(Nc2ncnc(N)c2[N+](=O)[O-])c1 99.3%
COC(=O)c1cc(=O)c2cccc(OC)c2[nH]1 101%
C/C(=C\C(=O)c1ccccc1)Nc1cccc(O)c1 98%
COc1ccc(N/C(C)=C/C(=O)c2ccccc2)cc1 102%
C=CCNc1ncnc2ccccc12 103%
COc1cccc2c(=O)c(C(=O)O)c[nH]c12 98.3%
COc1cccc(N/C=C/C(=O)c2ccc(Cl)cc2)c1 101%
O=C(O)c1ccc2cccnc2c1O 100%
Cc1ccc(Nc2nc(N)[nH]c(=O)c2N=O)cc1 102%
CC1=CN2C(=N)/C(=C/c3ccc([N+](=O)[O-])o3)C(=O)N=C2S1 240%
COc1cccc2c(O)cc(=O)n(C)c12 99.6%
C=CCNc1nc(N)c([N+](=O)[O-])c(Nc2cccc(Cl)c2)n1 104%
C[n+]1cccc2c(Br)ccc([O-])c21 101%
CC1=CN2C(=N)/C(=C/c3ccc(C)o3)C(=O)N=C2S1 101%
O=C(Nc1ccccc1)O/N=C1/CCCc2occc21 100%
Cc1ccc2c(Cl)cc(Cl)c(O)c2n1 82.6%
C/C(=C\C(=O)c1ccc(Cl)cc1)Nc1ccc(Br)cc1 100%
O=C(Nc1cccc(Cl)c1)ON=C1c2ccccc2-c2ccccc21 102%
Brc1ccc2ncnc(NCc3ccccc3)c2c1 102%
COc1ccc(NC(=O)O/N=C2/CCCc3ccc(OC)cc32)cc1 104%
CSc1nc(Nc2ccc(Cl)cc2)c(C#N)c(=O)[nH]1 98.3%
CCC(C)Nc1nc(N)c([N+](=O)[O-])c(Nc2cc(OC)ccc2OC)n1 (centres undefined) 96.5%
Cc1ccc(C(=O)Nc2nc(-c3ccccn3)cs2)o1 99.3%
COc1ccccc1-c1cc(C(F)(F)F)nc(S(=O)(=O)CCCC(=O)NC(C)C)n1 94.4% and 99.1%
O=C(Nc1ccccc1Cl)ON=C1c2ccccc2-c2ccccc21 102%
OCc1ccc(O)c2ncccc12 101%
